Molecules are shown by their SMILES. Several values for one entry are separate records, joined by “and”; a condition that tells them apart may be missing. Equal entries are not always repeated. This is part of a sample that, as a whole, favours compounds with a hit. Of some 83,000 tested, about 20% had one in any assay.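 Negative percent growth values reflect cell death: -40 means 40% of the cells present at the start died, and -100 means all died.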 Unmarked numbers belong to inactive results. Activity calls are given as the source filed them. How the source made its calls: active means growth percent below 10; inactive means the rest.

Some test systems named below: HCT-15 colon; HT29 colon; SNB-75 CNS; SNB-19 CNS; U251 CNS; PC-3 prostate; SK-MEL-5 melanoma; UACC-62 melanoma; LOX IMVI melanoma; SK-MEL-28 melanoma; SK-MEL-2 melanoma; EKVX NSCLC; SN12C renal; UO-31 renal; TK-10 renal; CAKI-1 renal; A498 renal; CCRF-CEM leukemia; MOLT-4 leukemia; ACHN renal.
Common to all, as to experiment: NCI-60 one-dose screen, 48 h (100 = growth as untreated, 0 = no growth, -100 = all killed)
Conditions in all cases: 10 µM unless noted

Take `COc1ccc(NC(=O)Nc2ccccc2CNc2nc(Nc3ccc(OCCN4CCCC4)cc3)ncc2Cl)cc1`: the growth in the assay with HCT-15 colon is 5.09% (active); with HT29 colon, 3.08% (active); in the assay on SNB-75 CNS it was -47.8% (active); with SNB-19 CNS, 33.9%; in the assay with U251 CNS, -15.2% (active); in the assay on PC-3 prostate it was 23.3%. In addition, the growth in the assay on SK-MEL-5 melanoma was -40.6% (active); in the assay on UACC-62 melanoma, -53.4% (active); in the assay on LOX IMVI melanoma it was -99% (active); with SK-MEL-28 melanoma, -77.7% (active); with SK-MEL-2 melanoma it was -20.2% (active); in the assay on EKVX NSCLC, 55.4%. Further, the growth is -44.2% (active) with SN12C renal; -86% (active) in the assay with UO-31 renal; 1.49% (active) with TK-10 renal; -79.1% (active) with CAKI-1 renal; 51.9% in the assay on A498 renal; 1.9% (active) in the assay with CCRF-CEM leukemia. Further, the growth in the assay with MOLT-4 leukemia is 1.79% (active).
Turning to `CCOC(=O)n1cc(-c2nonc2-c2cn(C)c3ccc(OC)cc23)c2cc(F)ccc21`, the growth with HCT-15 colon is 69.2%; in the assay on HT29 colon, 71.1%; with SNB-75 CNS, 70.2%; in the assay with SNB-19 CNS it was 76.1%; in the assay with U251 CNS, 83.1%; in the assay on PC-3 prostate, 65%. Moreover, the growth in the assay with SK-MEL-5 melanoma is 92%; in the assay with UACC-62 melanoma, 52.6%; in the assay with LOX IMVI melanoma it was 72.2%; in the assay with SK-MEL-28 melanoma it was 99.6%; in the assay with SK-MEL-2 melanoma it was 99.8%; in the assay with EKVX NSCLC, 73.3%. For the same compound, the growth was 77.5% with SN12C renal; 52.1% in the assay with UO-31 renal; 94.2% in the assay on TK-10 renal; 60.2% in the assay on ACHN renal; 67.5% in the assay on A498 renal; 80.9% in the assay on CCRF-CEM leukemia. The growth in the assay with MOLT-4 leukemia is 80.3%.
Consider `O/N=C(/c1ccccc1)c1ccc2c3c(cccc13)CC2`, for which the growth was 84.7% and 77.3% in the assay with HCT-15 colon; 97.5% and 86.4% with HT29 colon; 74.8% and 58.4% in the assay on SNB-75 CNS; 98.5% and 94.1% with SNB-19 CNS; 90.1% and 89.3% in the assay with U251 CNS; 80% and 77.5% with PC-3 prostate. In addition, the growth in the assay with SK-MEL-5 melanoma was 98.1% and 91.1%; with UACC-62 melanoma it was 84.6% and 74.7%; with LOX IMVI melanoma it was 89.6% and 89.1%; in the assay on SK-MEL-28 melanoma, 92.8% and 87.5%; with SK-MEL-2 melanoma it was 96.2% and 92.7%; with EKVX NSCLC, 79.5%. For the same compound, the growth with SN12C renal was 93.1% and 85.7%; with UO-31 renal, 73.4% and 81.3%; with TK-10 renal it was 113% and 89.7%; in the assay on ACHN renal, 101% and 94.5%; in the assay on A498 renal, 78.3% and 89.2%; in the assay on CCRF-CEM leukemia, 75.3% and 82.8%. Moreover, the growth in the assay with MOLT-4 leukemia was 74.7% and 72.9%.
`NS(=O)(=O)c1ccc(C(=O)N=Nc2c(O)[nH]c3c(F)cccc23)cc1`: the growth is 105% in the assay with HCT-15 colon; 99.6% in the assay on HT29 colon; 97.7% in the assay with SNB-75 CNS; 97.4% in the assay with SNB-19 CNS; 98.6% with U251 CNS; 94.9% in the assay with PC-3 prostate. For the same compound, the growth with SK-MEL-5 melanoma was 101%; in the assay with UACC-62 melanoma, 99.6%; with LOX IMVI melanoma, 98%; in the assay on SK-MEL-28 melanoma, 105%; with SK-MEL-2 melanoma it was 104%; with EKVX NSCLC, 102%. Moreover, the growth in the assay on SN12C renal is 97.1%; in the assay on UO-31 renal it was 76.4%; in the assay on TK-10 renal it was 107%; in the assay on CAKI-1 renal, 93.2%; with A498 renal, 104%; with CCRF-CEM leukemia, 102%. Further, in the assay on MOLT-4 leukemia, the growth was 124%.
Take `C=C(C)[C@@H]1CC[C@]2(C(=O)O)CC[C@]3(C)[C@H](CC[C@@H]4[C@@]5(C)CCC(N)C(C)(C)[C@@H]5CC[C@]43C)[C@@H]12` (stereo partly drawn): the growth was 29.4% with HCT-15 colon; -13.6% (active) with HT29 colon; 95.8% in the assay on SNB-75 CNS; 28.1% with SNB-19 CNS; 5.5% (active) in the assay on U251 CNS; 66.5% in the assay on PC-3 prostate. Further, the growth is 61% in the assay with SK-MEL-5 melanoma; -51.7% (active) in the assay on UACC-62 melanoma; -51.1% (active) in the assay on LOX IMVI melanoma; -70.2% (active) with SK-MEL-28 melanoma; 93% in the assay with SK-MEL-2 melanoma; 67.6% in the assay with EKVX NSCLC. Besides, the growth in the assay with SN12C renal is -7.83% (active); in the assay on UO-31 renal, 63.4%; in the assay on TK-10 renal, 47.8%; with ACHN renal it was 8.7% (active); with A498 renal it was 78.1%; with CCRF-CEM leukemia, -8.42% (active). Further, the growth in the assay on MOLT-4 leukemia is 25.7%.
`COc1ccc(-c2nn3c(-c4cc(F)c(Cl)cc4Cl)nnc3s2)cc1`: the growth in the assay with HCT-15 colon was 42%; in the assay on HT29 colon, 5.17% (active); in the assay with SNB-75 CNS, 7.7% (active); in the assay on SNB-19 CNS, 40.6%; with U251 CNS, 35.6%; in the assay on PC-3 prostate, 42.8%. In addition, the growth was 20.1% in the assay on SK-MEL-5 melanoma; 44.4% in the assay with UACC-62 melanoma; 42.1% in the assay with LOX IMVI melanoma; 36.7% in the assay with SK-MEL-28 melanoma; 66.8% in the assay on SK-MEL-2 melanoma; 75.4% in the assay with EKVX NSCLC. For the same compound, the growth with SN12C renal was 72.5%; with UO-31 renal, 49.7%; in the assay on TK-10 renal, 105%; in the assay on CAKI-1 renal, 37.7%; in the assay on A498 renal, 65.9%; with CCRF-CEM leukemia, 9.61% (active). Besides, in the assay with MOLT-4 leukemia, the growth was 21.6%.
With `COc1ccc(/C=C/C(=O)c2cc3c(N)c(C(=O)Nc4ccccc4Cl)sc3nc2C)cc1`, the growth in the assay with HCT-15 colon was 54.2%; with HT29 colon, 39.2%; in the assay with SNB-75 CNS, -6.43% (active); in the assay with SNB-19 CNS it was 44.7%; in the assay on U251 CNS, 31.7%; in the assay with PC-3 prostate, 59.2%. In addition, the growth in the assay with SK-MEL-5 melanoma is -56.1% (active); in the assay on UACC-62 melanoma, -1.92% (active); in the assay on LOX IMVI melanoma, 48.2%; with SK-MEL-28 melanoma it was 42%; in the assay with SK-MEL-2 melanoma, 30.6%; in the assay on EKVX NSCLC it was 66.8%. For the same compound, the growth with SN12C renal is 53.8%; in the assay with UO-31 renal, -10.2% (active); in the assay with TK-10 renal, 20.4%; with ACHN renal, 10.2%; in the assay on A498 renal it was 30.9%; with CCRF-CEM leukemia it was 58.9%. For the same compound, in the assay on MOLT-4 leukemia, the growth is 36.2%.

The record behind these values is PubChem BioAssay (NCI).
